Several values for one entry are separate records, joined by “and”; a condition that tells them apart may be missing. Identical values can stand only once. Counter-ions that a name gives are not always drawn.
Columns and labels:
Assay in all cases: cell viability relative to vehicle control; higher = less cytotoxic
Conditions in all cases: 10 µM
K562 = tested on: K562
Summary of the method: (§1)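 Mutant clones made by CRISPR editing and their isogenic wild-type counterparts, from four leukaemia lines, were exposed to a single 10 µM dose of each library compound for 48 h. The supernatant was then removed and CellTiter-Glo luminescence was read. Viability was reported as percent of the on-plate vehicle control.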

MARIMO = tested on: MARIMO
Summary of the method: as §1

MOLM14 = tested on: MOLM14
Summary of the method: as §1

OCI-AML2 = tested on: OCI-AML2
Summary of the method: as §1

Structure (SMILES) | cell viability (K562; SRSF2 genotype: SRSF2 P95H/wt) | cell viability (K562; SRSF2 genotype: SRSF2 wt/wt) | cell viability (MARIMO; SRSF2 genotype: SRSF2 P95H/wt) | cell viability (MARIMO; SRSF2 genotype: SRSF2 wt/wt) | cell viability (MOLM14; SRSF2 genotype: SRSF2 P95H/wt) | cell viability (MOLM14; SRSF2 genotype: SRSF2 wt/wt) | cell viability (OCI-AML2; SRSF2 genotype: P95H/wt) | cell viability (OCI-AML2; SRSF2 genotype: wt/wt)
COc1nc2ccc(Br)cc2cc1[C@@H](c1ccccc1)[C@@](O)(CCN(C)C)c1cccc2ccccc12 [Bedaquiline fumarate] | 55% and 58.7% | 74.9% | 63.9% | 55.5% | 41.6% | 54.7% | 24.1% | 21.3%
O=C(O)c1cn(-c2ccc(F)cc2)c2cc(N3CCNCC3)c(F)cc2c1=O [Sarafloxacin HCl] | 99.7% and 102% | 90.9% | 97.8% | 102% | 103% | 99.5% | 102% | 102%
CC1(C)O[C@H]2CC(=O)OC[C@]23[C@H]2CC[C@@]4(C)[C@H](c5ccoc5)OC(=O)[C@H]5O[C@]54[C@]2(C)C(=O)C[C@@H]13 [Limonin] | 98% and 110% | 109% | 97.3% | 109% | 102% | 109% | 111% | 102%
Cc1cc(C(C)(C)C)cc(C)c1CC1=NCCN1 [Xylometazoline HCl] | 92.4% and 97.6% | 99.5% | 95.4% | 105% | 102% | 103% | 93.4% | 99.7%
C=C(C)[C@@H]1CC[C@]2(C(=O)O)CC[C@]3(C)[C@H](CC[C@@H]4[C@@]5(C)CC[C@H](O)[C@@](C)(CO)[C@@H]5CC[C@]43C)[C@@H]12 [23-Hydroxybetulinic acid] | 93.7% and 96.8% | 91.1% | 96.6% | 107% | 100% | 103% | 103% | 109%
Nc1nccc(Oc2ccc(NC(=O)c3c[nH]cc(-c4ccc(F)cc4)c3=O)cc2F)c1Cl | 76.3% and 90.6% | 80.8% | 96.2% | 110% | 19.9% | 14.8% | 41.8% | 43.6%
O=C(/C=C/c1ccc(O)c2c1[C@H](C(=O)O[C@H](Cc1ccc(O)c(O)c1)C(=O)O)[C@@H](c1ccc(O)c(O)c1)O2)O[C@H](Cc1ccc(O)c(O)c1)C(=O)O [Salvianolic acid B] | 96.5% and 101% | 101% | 101% | 108% | 96.7% | 103% | 98.9% | 97.8%
O=C(Nc1cccc(C(F)(F)F)c1)Nc1cc(S(=O)(=O)NC2CC2)ccc1-c1ccsc1 | 82.6% and 92.4% | 80.2% | 94.2% | 104% | 92% | 94.4% | 86.6% | 95%
Cc1cc(O)cc(O)c1 [Orcinol] | 110% and 104% | 104% | 100% | 98.8% | 113% | 107% | 98.7% | 107%
CCC(=O)NS(=O)(=O)c1ccc(-c2c(-c3ccccc3)noc2C)cc1 [Parecoxib Sodium] | 102% and 91.9% | 100% | 101% | 104% | 93.4% | 104% | 92.3% | 97.3%
Cn1nnc(-c2ccc(-c3ccc(N4C[C@H](CO)OC4=O)cc3F)cn2)n1 [Tedizolid] | 87.1% and 82.2% | 83.3% | 77.3% | 88.1% | 89.4% | 85.5% | 79.9% | 81.6%
O=C(O)c1ccc(Cl)cc1O [4-Chloro-2-hydroxybenzoic acid] | 108% and 109% | 98.6% | 104% | 103% | 101% | 107% | 101% | 115%
c1cc2c(c3c1C[C@H]1c4cc5c(cc4CCN1C3)OCO5)OCO2 [Stylopine hydrochloride] | 90.4% and 91.9% | 91.4% | 97.7% | 96.3% | 88% | 94% | 92.8% | 97.5%
COc1ccccc1 [Anisole] | 96.8% and 90.2% | 102% | 98.6% | 101% | 94.6% | 101% | 99.5% | 110%
CC1OC2OC3C(OCC(O)C3O)OC(=O)C34CCC(C)(C)CC3C3=CCC5C6(C)CC(O)C(OC7OC(CO)C(O)C(O)C7OC7OCC(OC(=O)CC(C)(O)CC(=O)OC1C(OC1OCC(O)C(O)C1O)C2O)C(O)C7O)C(C)(CO)C6CCC5(C)C3(C)CC4O (stereo not drawn) [Tubeimoside II] | 23.1% and 15.2% | 16.7% | 46.2% | 70.6% | 51.2% | 86.1% | 28.5% | 38.4%
CN1CCC(c2c(O)cc(O)c3c(=O)cc(-c4ccccc4Cl)oc23)C(O)C1 (stereo not drawn) [Flavopiridol (Alvocidib) HCl] | 5.96% and 15.8% | 7.9% | 11.1% | 4.66% | 3.87% | 0.54% | 5.83% | 16.3%
COc1cc2ncnc(Oc3cccc(NC(=O)Nc4cc(C(C)(C)C(F)(F)F)on4)c3)c2cc1OC | 23.5% and 40.4% | 24.8% | 79.4% | 85% | 33.8% | 23.7% | 60.3% | 61.5%
CC(NC(=O)Cc1cc(F)cc(F)c1)C(=O)NC1C(=O)N(C)c2ccccc2-c2ccccc21 (stereo not drawn) | 101% and 102% | 108% | 99.7% | 94.5% | 105% | 104% | 105% | 107%
COCCOC(=O)C1=C(C)NC(C)=C(C(=O)OC(C)C)C1c1cccc([N+](=O)[O-])c1 (stereo not drawn) [Nimodipine (Nimotop)] | 88.8% and 92.4% | 99.3% | 85.2% | 92.7% | 87.6% | 99.4% | 83.7% | 88.4%
Clc1ccc(CCC(Cn2ccnc2)Sc2c(Cl)cccc2Cl)cc1 (stereo not drawn) [Butoconazole nitrate] | 74.1% and 80.8% | 75.7% | 75.8% | 83.9% | 79.7% | 75.7% | 71.5% | 69.6%
C[C@]1(COc2ccc(N3CCC(Oc4ccc(OC(F)(F)F)cc4)CC3)cc2)Cn2cc([N+](=O)[O-])nc2O1 [Delamanid] | 97.1% and 93.5% | 93.5% | 94.6% | 100% | 94.9% | 101% | 83.8% | 88.6%

Structure (SMILES) | cell viability (K562; SRSF2 genotype: SRSF2 P95H/wt) | cell viability (K562; SRSF2 genotype: SRSF2 wt/wt) | cell viability (MARIMO; SRSF2 genotype: SRSF2 P95H/wt) | cell viability (MARIMO; SRSF2 genotype: SRSF2 wt/wt) | cell viability (MOLM14; SRSF2 genotype: SRSF2 P95H/wt) | cell viability (MOLM14; SRSF2 genotype: SRSF2 wt/wt) | cell viability (OCI-AML2; SRSF2 genotype: P95H/wt) | cell viability (OCI-AML2; SRSF2 genotype: wt/wt)
O=[N+]([O-])c1ccc(Nc2nc(N3CCOCC3)nc(N3CCOCC3)n2)cc1 | 99% and 99.5% | 95.7% | 95.7% | 95.8% | 112% | 99.8% | 107% | 116%
Cc1ccc2oc(=O)ccc2c1 [6-Methylcoumarin] | 99.5% and 87.8% | 91.3% | 97.3% | 98.6% | 95% | 101% | 91.1% | 107%
CC(C)NC[C@H](O)COc1ccc(CCOCC2CC2)cc1 [Levobetaxolol HCl] | 91.7% and 81.4% | 83% | 83% | 90.6% | 89.1% | 91.8% | 79.4% | 98.4%
OC[C@H]1O[C@@](CO)(OC[C@@]2(OC[C@@]3(OC[C@@]4(O[C@H]5O[C@H](CO)[C@@H](O)[C@H](O)[C@H]5O)O[C@H](CO)[C@@H](O)[C@@H]4O)O[C@H](CO)[C@@H](O)[C@@H]3O)O[C@H](CO)[C@@H](O)[C@@H]2O)[C@@H](O)[C@@H]1O [1F-Fructofuranosylnystose] | 110% and 109% | 104% | 109% | 103% | 103% | 107% | 101% | 108%
CC[C@H]1OC(=O)[C@H](C)[C@@H](O[C@H]2C[C@@](C)(OC)[C@@H](O)[C@H](C)O2)[C@H](C)[C@@H](O[C@@H]2O[C@H](C)C[C@H](N(C)C)[C@H]2O)[C@](C)(O)C[C@@H](C)CN(C)[C@H](C)[C@@H](O)[C@]1(C)O [Azithromycin Dihydrate] | 86.8% and 80.4% | 82.7% | 86% | 83.7% | 86.8% | 93.3% | 77.9% | 88%
O=S(=O)(c1ccc2c(c1)C(=NO)c1cc(S(=O)(=O)N3CCCCC3)ccc1-2)N1CCCCC1 | 0.51% and 0.55% | 0.51% | 3.1% | 0.51% | 0.31% | 30.1% | 0.87% | 0.36%
CC(C[N+](C)(C)C)OC(N)=O (stereo not drawn) [Bethanechol chloride] | 97.9% and 102% | 102% | 111% | 112% | 108% | 109% | 109% | 98.2%
O=S(=O)(O)NC1CCCCC1 [Cyclamic acid] | 102% and 96.3% | 97.2% | 100% | 111% | 104% | 104% | 94.5% | 110%
COc1cc(O)c2c(=O)cc(-c3ccc(O)c(O)c3)oc2c1 [Hydroxygenkwanin] | 85.2% and 89.8% | 88.9% | 45.7% | 69.4% | 57.5% | 58.8% | 58.3% | 56.4%
CC(=O)c1ccccc1 [Acetophenone] | 98.7% and 89.7% | 91.4% | 84.5% | 91.5% | 90.6% | 91.1% | 85.3% | 83.6%
O=C(C[S+]([O-])Cc1ccco1)NC/C=C\COc1cc(CN2CCCCC2)ccn1 (stereo not drawn) [Lafutidine] | 104% and 105% | 102% | 104% | 104% | 96.9% | 101% | 105% | 108%
C[C@@H](N)c1ccc(C(=O)Nc2ccnc3[nH]ccc23)cc1 | 90.4% and 107% | 105% | 65.8% | 78% | 31.2% | 41.1% | 19.1% | 32.1%
O=C(NO)c1ccc(CC(=O)N(CCO)c2ccccc2)cc1 | 87.2% and 92.2% | 86.2% | 78.9% | 90.4% | 71.9% | 73.6% | 77.2% | 81.6%
CN1CCN(c2ccc(OC(F)(F)F)c(Nc3ncc4c(n3)-c3c(c(C(N)=O)nn3CCO)CC4)c2)CC1 | 29.2% and 49.6% | 46% | 24.7% | 22.9% | 17.5% | 4.9% | 14.6% | 18.8%
NS(=O)(=O)c1cc2c(cc1Cl)NC(C(Cl)Cl)NS2(=O)=O (stereo not drawn) [Trichlormethiazide (Achletin)] | 102% and 101% | 102% | 108% | 99.7% | 94.7% | 106% | 112% | 110%
C=C1CC23CCC4C(C)(C(=O)OC5OC(CO)C(O)C(O)C5O)CCCC4(C)C2CCC1(OC1OC(CO)C(O)C(OC2OC(CO)C(O)C(O)C2O)C1OC1OC(C)C(O)C(O)C1O)C3 (stereo not drawn) [Rebaudioside C] | 101% and 99.8% | 106% | 108% | 111% | 106% | 103% | 112% | 101%
NC(=O)NO [Hydroxyurea (Cytodrox)] | 102% and 106% | 103% | 97.5% | 105% | 109% | 108% | 108% | 108%
CN(C)c1ccc(C(=O)NCCCCCCC(=O)NO)cc1 | 1.52% and 16.7% | 6.13% | 6.98% | 14.2% | 1.22% | 0.66% | 2.92% | 6.46%
COc1cc(CCC(=O)CC(=O)CCc2ccc(O)c(OC)c2)ccc1O [Tetrahydrocurcumin] | 94.1% and 90.6% | 89.2% | 90.2% | 88.7% | 92.8% | 94.5% | 85.8% | 97.3%
C=C1CC[C@H]2O[C@]2(C)CC[C@@H]2[C@@H]1CC2(C)C [Caryophyllene oxide] | 100% and 97% | 105% | 102% | 105% | 103% | 107% | 112% | 98%

Source: the supplement of paper PMC10981050
